Only a selection was taken, and hits are over-represented in it overall.
RGS12 GoLoco inh-1: blocks human Gai1 binding to RGS12 GoLoco peptide, red readout | P63096 | Potency, µM (series often up to 61.6 µM), for inactives: top-dose activity, negative = inhibition, hits mostly inhibitors | Gai1:RGS12 GoLoco peptide FP, rhodamine, 10 min | AID 880 | 230,000 compounds, 0.44% hits; active means well fitted inhibition curve with a large enough effect, not every such curve was filed as active; inactive means no such curve, though single readings can be large or run the other way; further: potency means the concentration at half of the fitted maximal effect; on the % scale 0 is the no-effect control and ±100 the full control effect; nearly all actives have a fitted effect of over 30% in size
ERG-DNA inh: ERG Ets/DNA interaction inhibition. P11308. fluorescence polarization, His-ERG Ets domain / labelled DNA. Potency, µM (titrated, usually from 76.9 µM), inactives show at the top dose FP activity, negative = inhibition, usual class: inhibitors. 370,000 compounds, 0.028% hits. AID 624246; active means well fitted inhibition curve with a large enough effect in the polarisation, with a control signal flat; inconclusive means small, poorly fitted or top-dose-only effect, or effect the other way, or a change in a side signal; inactive means no such curve, though single readings can be large or run the other way; the % refers to the polarisation;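 further: polarization taken with two DNA probes labelled with fluorescein and Texas red; potency means the concentration at half of the fitted maximal effect; % of control where 0% means no effect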
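His-tagged ERG Ets domain (1 uM in the protein solution; 300mM KCl, 50mM Tris-HCl, 1mM EDTA, 1mM DTT, pH 7.5) received compound, then a probe mix of 5 nM fluorescein-DNA and 100nM Texas-615-DNA. Fluorescence polarization was read for both dyes.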
CBFb-RUNX1 inh: inhibitors of human CBF-beta and RUNX1 interaction. Q01196+Q13951. AlphaScreen CBFb-His/RUNX1-biotin binding, biochemical. Potency, µM (doses to about 59.8 µM), for the others: at the highest dose activity, negative = inhibition, most hits filed as inhibitors. 230,000 tested, under 10 active. AID 1477; further: % of control where 0% means no effect
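Interaction loss through any mechanism counts as activity. Pre-formed complex of His-CBF-beta and biotin-RUNX1 (30 nM apiece) is incubated with compound 15 min, then with 50 ng nickel and 50 ng streptavidin beads for 90 min before AlphaScreen detection.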
TRb SRC2 PPI: inhibitors of human thyroid hormone receptor beta-SRC2 interaction; TRbeta-SRC2 peptide binding, fluorescence polarization; receptor liganded with 1 µM T3; P10828; Potency, µM (series often up to 106 µM), without a hit: at the top dose activity change, negative = inhibition, hits mostly inhibitors; 280,000 compounds, 0.065% hits;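 further: potency means the concentration at half of the fitted maximal effect; plate controls were bound peptide for no effect and peptide without receptor for full effect; nearly all actives have a fitted effect of over 50% in size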
Target sequence (P10828 whole entry, looked up): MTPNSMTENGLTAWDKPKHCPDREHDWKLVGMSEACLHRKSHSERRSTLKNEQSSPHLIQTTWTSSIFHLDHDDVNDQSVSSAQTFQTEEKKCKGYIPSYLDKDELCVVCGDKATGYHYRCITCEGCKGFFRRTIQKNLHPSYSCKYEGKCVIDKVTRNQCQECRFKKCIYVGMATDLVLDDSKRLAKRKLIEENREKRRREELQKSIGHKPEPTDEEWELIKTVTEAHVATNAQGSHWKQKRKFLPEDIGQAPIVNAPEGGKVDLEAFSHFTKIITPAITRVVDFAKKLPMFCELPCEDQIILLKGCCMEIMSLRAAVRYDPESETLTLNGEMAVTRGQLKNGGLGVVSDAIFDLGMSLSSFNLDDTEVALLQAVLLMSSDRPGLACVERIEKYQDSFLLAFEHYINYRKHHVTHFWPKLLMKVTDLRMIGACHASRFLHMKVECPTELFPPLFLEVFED
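Assay buffer: 20 mM Tris-HCl, 100 mM NaCl, 10% glycerol, 1 mM EDTA, 0.01% NP-40, 1 mM DTT, 1 uM T3, 5% DMSO; TRb LBD 0.6 uM, Texas Red SRC2 20 nM; FP after 5 hr.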
TexasRed fluor: Texas Red fluorescence interference in TRb-SRC2 counter-screen. TRb/SRC2 Texas Red total fluorescence interference. Potency, µM (doses to about 106 µM), without a hit: at the highest dose fluorescence change, negative = quenching. 280,000 compounds, 0.29% hits. AID 1479; active means well fitted curve in either direction with a large enough effect; inconclusive means small, poorly fitted or top-dose-only effect; further: potency means the concentration at half of the fitted maximal effect; on the % scale 0 is the no-effect control and ±100 the full control effect
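Human TRβ ligand-binding domain (0.6 uM) and Texas Red SRC2 peptide (20 nM) in Tris buffer with 1 uM T3 and 5% DMSO were incubated with pinned compound for 5 hr at ambient temperature. Total fluorescence was computed as S + 2P (555/632 nm).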
RGS12 GoLoco inh-2: confirmation of human RGS12 GoLoco motif inhibitors; shares compounds with RGS12 GoLoco inh-1; Gai1/rhodamine-RGS12 GoLoco peptide fluorescence polarization; Potency, µM (titrated, usually from 57.1 µM), inactives show at the top dose activity, negative = inhibition, hits mostly inhibitors; AID 2390; 110 compounds, 50% hits
Starred values were filed as active, the others as inactive; ? = inconclusive; / = not tested or not shown; ! = a repeat was not active; [ ] = remark or other dose. Unless noted, the call rests on the fitted dose curve; in most records, active means well fitted curve in the direction sought with a large enough effect; inconclusive means small, poorly fitted or top-dose-only effect, or another doubt; inactive means no such curve, though single readings can be large; an effect the other way counts as inactive or inconclusive.

SMILES	RGS12 GoLoco inh-1	ERG-DNA inh	CBFb-RUNX1 inh	TRb SRC2 PPI	TexasRed fluor	RGS12 GoLoco inh-2
O=C1NCc2c1c1c3ccccc3[nH]c1c1[nH]c3ccccc3c21	/	/	/	/	/	7%
CCOCCCNC(=O)CN1C(=O)c2c(c3ccccc3n2C)C1c1ccc(OC)cc1 (centres undefined)	/	-5%	/	2%	1%	/
Cn1c(SCC(=O)Nc2ccccc2)nnc1-c1ccc(NC(=O)CCc2ccccc2)cc1	2%	0%	7%	-10%	-3%	-6%
Cc1[nH]c2ccccc2c1C(=O)CNc1nccs1	-61%	-9%	5%	4%	-1%	6.3µM*
O=C1C(Cl)=C(NCc2ccco2)C(=O)c2ccccc21	/	-3%	/	/	/	/
COc1ccc(CNS(=O)(=O)c2ccc(OC)cc2)cc1	-5%	4%	-2%	-5%	1%	/
C=CCn1c(=O)[nH]c2nc3cc(N=CN(C)C)c(C)cc3nc2c1=O	28µM*	4%	7%	-9%	-2%	28µM*
CC1c2ccccc2CN1CC1=NCCN1 (centres undefined)	25µM*	/	13%	-3%	1%	?
CC(C)(C)C(O)/C(=C\c1ccc(Cl)cc1)n1cncn1 (centres undefined)	/	/	/	-6%[201 µM]	-1%[201 µM]	/
COC(=O)c1ccc(NC(=S)N2CCN(CCO)CC2)cc1	/	-6%	/	/	/	/
CCN(CC)c1ccc(NC2=C(Cl)C(=O)c3ccccc3C2=O)cc1	7.9µM*	-6%	2%	28µM*	-30%	/
C[n+]1cn(CC(O)COCc2ccccc2)c2ccccc21 (centres undefined)	16µM*	-5%	1%	-11%	-3%	14µM*
Cc1ccc(Cl)cc1Cl	/	/	/	-8%[201 µM]	-5%[201 µM]	/
COc1cccc(C(=O)N/N=C/c2ccc(Oc3ccc([N+](=O)[O-])cn3)c(OC)c2)c1	-51%	5%	-8%	4%	1%	18µM*
CC(C)n1cc(/C=C/c2cc[n+](C)cc2)c2ccccc21	/	17%	/	/	/	/
Cc1ccc2cccc(NC(=O)COc3ccccc3Cl)c2n1	/	0%	/	-15%	16µM*[quencher]	/
S=C(Nc1ccc2c(c1)Cc1ccccc1-2)Nc1ccc2c(c1)Cc1ccccc1-2	0%[14.2 µM]	/	/	/	/	/
CCCc1n(CC(O)COCC2CC=CCC2)c2ccccc2[n+]1C (centres undefined)	-1%	-6%	6%	0%	-2%	14µM*
CN1C(CC(=O)c2ccccc2)CCCC1CC(O)c1ccccc1 (centres undefined)	22µM*!	-3%	-5%	6%	0%	18%
O=C(NCc1cccnc1)C(=O)NCC(c1cccnc1)N1CCN(c2ccccc2F)CC1 (centres undefined)	/	1%	/	-24%	100µM*[quencher]	/
Cc1ccccc1OCc1nnc(SCC(=O)Nc2ccc3c(c2)oc2ccccc23)n1C	8%	2%	0%	-21%	-2%	11%
CCCSc1ncc(Cl)c(C(=O)N(Cc2cccc(Cl)c2)C2CCS(=O)(=O)C2)n1 (centres undefined)	/	1%	/	-1%	9%	/
Fc1ccc(-c2noc3ncnc(N4CCN(c5ccccc5)CC4)c23)cc1	/	1%	/	-2%	-3%	/
Oc1c(Cl)ccc(Cl)c1Cl	-5%	/	9%[21.7 µM]	8%	0%	/
CCC(=O)N1CCc2cc(Br)cc(S(=O)(=O)N3CCCC(C(=O)NCc4ccc(OC)cc4)C3)c21 (centres undefined)	/	-5%	/	-7%	-4%	/
SMILES	RGS12 GoLoco inh-1	ERG-DNA inh	CBFb-RUNX1 inh	TRb SRC2 PPI	TexasRed fluor	RGS12 GoLoco inh-2
CCOC(=O)c1c(C)oc2nc(C)nc(NCCCN3CCN(c4cccc(C)c4)C(C)C3)c12 (centres undefined)	/	1%	/	-10%	45µM*[quencher]	/
CCC(=O)Nc1ccc(-c2nnc(SCC(=O)N3CCCCC3)n2C)cc1	-4%	1%	-1%	-1%	1%	15%
O=C(CSc1nnc(-c2ccco2)c(-c2ccco2)n1)Nc1ccccc1	6%	6%	/	-6%	45µM*[quencher]	/
O=C(COc1cccc(Br)c1)Nc1ccc(N2CCOCC2)cc1N1CCOCC1	/	15%	/	/	/	/
COc1ccccc1NC(=O)c1sc2nc(-c3cc4cc(Cl)ccc4oc3=O)[nH]c(=O)c2c1C	/	1%	/	-11%	18µM*[quencher]	/
Fc1ccc(Br)cc1	/	/	/	-4%[201 µM]	1%[201 µM]	/
CCOCCOC(=O)c1ccc(NC(=O)/C=C/c2ccc(OC)c(OC)c2)cc1	/	-2%	/	-17%[53 µM]	0.89µM*[quencher]	/
CCc1ccc(NC(=O)C2CCN(C(=O)N3CC(CC)Oc4ccccc43)CC2)cc1 (centres undefined)	/	0%	/	0%	-3%	/
CN(CCCCCC(=O)/C=N/O)Cc1ccccc1	5%	5%	-4%	5%	-5%	/
CCCC1OC23CCCCC2C(C#N)(C(=N)O3)C1(C#N)C#N (centres undefined)	28µM*	-8%	0%	-21%	9%	/
Cc1cccc(NC(=O)/C(=C\c2cccs2)NC(=O)c2ccccc2)c1	0%	-3%	8%	?	0%	/
Cc1[nH]c(=O)c(C#N)c2c1COC(C)(C)C2	6%	2%	3%	1%	-4%	/
CCCCS(=O)(=O)Nc1ccc(N2CCOCC2)c(S(=O)(=O)N2CCOCC2)c1	/	-4%	/	/	/	/
Cc1ccc(-c2nnc(SCC(=O)Nc3ccc4c(c3)oc3ccccc34)n2C)c(Cl)c1	-11%	1%	0%	4%	1%	/
Cc1cc2c(cc1C)[n+](C)cn2CC(O)COCc1ccccc1 (centres undefined)	11µM*	-9%	4%	-2%	-5%	22µM*
